40 molecules from PubChem BioAssay (Tox21) can be followed below.

Each structure is given as a SMILES string. Some compounds were tested as several samples or in several runs, with calls that do not always agree. Activity calls are given as the source filed them. The call rests on the fitted dose curve.
On the % scale 0 is the no-effect control and ±100 the full control effect; potency means the concentration at half of the fitted maximal effect.

For this assay, the target named is Thyrotropin-releasing hormone receptor (Homo sapiens) (UniProt P34981). Briefly: qHTS assay to identify small molecule agonists of the thyrotropin-releasing hormone receptor (TRHR) signaling pathway (AID 1346891).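 On activation: HEK293 cells expressing TRHR with calcium dye readout.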 The settings on record: TRHR-HEK293 calcium fluorescence, agonist mode; series mostly up to 57.6 µM; activation: at the top concentration. The text has this: National Center for Advancing Translational Sciences [NCATS] NIH Chemical Genomics Center [NCGC] U.S. Environmental Protection Agency [EPA] National Institutes of Environmental Health Sciences [NIEHS] National Toxicology Program [NTP] Assay overview: Thyrotropin-releasing hormone (TRH) receptor (TRHR) is a G-protein-coupled receptor which binds the tripeptide thyrotropin releasing hormone. TRHR is found in the brain and, when bound by TRH, acts (through phospholipase C) to increase intracellular inositol trisphosphate. It plays a crucial role in the anterior pituitary where it controls the synthesis and secretion of thyroid stimulating hormone and prolactin. The TRHR-Hek293 assay is a cell-based assay, and it has the potential to screen G protein-coupled receptors. A compound/drug can either activate (agonist) or suppress (antagonist) GPCRs that can be monitored by levels of intracellular calcium. Using this assay, the Tox21 10K compound library was screened to identify potential TRHR agonists.
Sequence of Thyrotropin-releasing hormone receptor (Homo sapiens) (P34981 whole entry, looked up): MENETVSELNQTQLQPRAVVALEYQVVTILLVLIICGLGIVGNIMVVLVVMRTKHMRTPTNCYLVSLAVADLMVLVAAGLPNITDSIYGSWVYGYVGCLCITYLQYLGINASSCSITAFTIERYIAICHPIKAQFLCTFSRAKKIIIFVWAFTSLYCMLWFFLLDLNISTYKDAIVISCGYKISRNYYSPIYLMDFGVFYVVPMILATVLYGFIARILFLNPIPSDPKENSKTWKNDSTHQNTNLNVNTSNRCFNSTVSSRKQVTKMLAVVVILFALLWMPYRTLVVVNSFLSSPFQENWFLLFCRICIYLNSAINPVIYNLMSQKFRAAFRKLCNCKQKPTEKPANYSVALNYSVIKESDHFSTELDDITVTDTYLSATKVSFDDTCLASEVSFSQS
Assay Protocol Summary: The TRHR-Hek293 cells were dispensed at 1500cells/4uL/well in 1536-well black-clear bottom plates using a Multidrop dispenser. After the assay plates were incubated at a 37 C/5% CO2 incubator for 18 hours, 4 uL of Dye-Loading Solution was added to each well. The plates were incubated at 37 C for 2 hours. For agonist mode, 23 nL of compounds dissolved in DMSO, positive controls or DMSO only was transferred to the assay plate by a pin tool. The fluorescence intensity in the plates was measured using FDSS 7000EX kinetic plate reader for 3 min at 1 sec intervals. Each test compound was measured at 15 concentrations and in triplicates.
(Quantitative high-throughput screening tests each substance at several concentrations.)
For the molecule `Nc1ccccc1C(=O)Oc1ccc2ccccc2c1`, the “activation” value was 0.183% (inactive).
`COS(=O)(=O)c1ccc(C)cc1`: the “activation” value was -0.168% (inactive).
As for `Brc1c(Br)c(Br)c(Oc2c(Br)c(Br)c(Br)c(Br)c2Br)c(Br)c1Br`, the activation is -0.444% [at 11.8 µM] (inactive).
As for `CC1(c2ccc(Oc3ccccc3)cc2)OC(=O)N(Nc2ccccc2)C1=O` (stereo not given), the “activation” value was 0.558% (inactive).
For the molecule `Cc1cc(C(F)(C(F)(F)F)C(F)(F)F)ccc1NC(=O)c1cccc(I)c1C(=O)NC(C)(C)CS(C)(=O)=O`, the “activation” value is -0.44% [at 26.5 µM] (inactive).
Turning to `N#CC(Cl)Cl`, the “activation” value was -0.483% (inactive).
As to `C=COCCCl`, the “activation” value is -0.0119% (inactive).
The same measure, in the same setting: the value for `C1CCC2CCCCC2C1` (stereo not given) was 0.265% (inactive).
For the molecule `CN(C)S(=O)(=O)N(SC(F)(Cl)Cl)c1ccccc1`, the “activation” value was -1.1% (inactive).
`O=[N+]([O-])c1cc(C(F)(F)F)c(Cl)c([N+](=O)[O-])c1Cl`: the “activation” value is 5.1% (inactive).
For the molecule `CC(C)OS(C)(=O)=O`, the “activation” value is -0.187% (inactive).
On to `CC(C)OC(=S)S`, for which the “activation” value is 0.05% (inactive).
For `Cc1cc(C(C)(C)c2cc(C)c(O)c(C)c2)cc(C)c1O`, the “activation” value was 22.4% (inactive).
As to `CCCCCCCCCCCCCCCC[n+]1ccccc1`, the Potency was 36.3 µM (active) and inactive.
On to `CC(C)C1CCC(Cc2ccc(Cl)cc2)C1(O)Cn1cncn1` (stereo not given), for which the “activation” value is 16.8% (inactive).
Take `Oc1c(Br)c(Br)c(Br)c(Br)c1Br`: the “activation” value is 15.1% (inactive).
As for `CCOP(=S)(OCC)SCCS(=O)(=O)CC`, the “activation” value was -0.169% (inactive).
`Oc1cc(Cl)c(Cl)c(Cl)c1`: the “activation” value is 14.8% (inactive).
As to `Clc1ccc(CSC(Cn2ccnc2)c2ccc(Cl)cc2Cl)cc1` (stereo not given), the “activation” value is 0.19% [at 26.5 µM] (inactive).
The same measure, in the same setting: for `CCCCCCCCCCBr` the value was -0.11% (inactive); for `COc1cccc(C(=O)CCN[C@@H](C)[C@H](O)c2ccccc2)c1`, 2.25% [at 26.5 µM] (inactive).
Take `CC(=O)OC1(c2ccccc2)CCN(CCc2ccccc2)CC1`: the “activation” value was -0.177% (inactive).
On to `CCN`, for which the “activation” value was 0.174% (inactive).
For `C[As+](C)(C)CC(=O)[O-]`, the “activation” value was 0.0644% (inactive).
Turning to `O=[N+]([O-])c1ccc(Oc2ccc(C(F)(F)F)cc2[N+](=O)[O-])cc1`, the “activation” value is 0.094% (inactive).
In the case of `CCOC(=O)C1(c2ccccc2)CCN(CCC(C#N)(c2ccccc2)c2ccccc2)CC1`, the “activation” value was 0.22% [at 26.5 µM] (inactive).
Same read-out and setting: the value for `N#CCc1ccc(Cl)cc1` was 0.581% (inactive); that for `CC(=O)c1cc(C(C)(C)C)cc2c1CCC2(C)C` was -0.73% (inactive).
`CC(C)CCCCCCCOP(=O)(Oc1ccccc1)Oc1ccccc1`: the “activation” value was 0.335% (inactive).
As to `N#Cc1c(-c2ccc(Cl)cc2)[nH]c(C(F)(F)F)c1Br`, the “activation” value was 12.7% (inactive).
As to `CCc1nn(C)c(C(=O)NCc2ccc(C(C)(C)C)cc2)c1Cl`, the “activation” value was 0.673% (inactive).
In the case of `CCCOCC(=Nc1ccc(Cl)cc1C(F)(F)F)n1ccnc1`, the “activation” value is 1.27% (inactive).
In the case of `C[C@H]1CC[C@@H]2[C@@H](C)[C@H]3[C@H](C[C@H]4[C@@H]5CC=C6CC(O[C@@H]7O[C@H](CO)[C@H](O)[C@H](O[C@@H]8O[C@H](CO)[C@@H](O)[C@H](O)[C@H]8O)[C@H]7O[C@H]7O[C@@H](C)[C@H](O)[C@@H](O)[C@H]7O)CC[C@]6(C)[C@H]5CC[C@]34C)N2C1` (stereo not given in full), the Potency was 8.99 µM (active).
In the case of `CN(CCCC(=O)c1cccnc1)N=O`, the “activation” value was -0.421% (inactive).
`ClC1=C(Cl)[C@]2(Cl)[C@@H]3[C@@H](Cl)[C@H](Cl)C[C@@H]3[C@@]1(Cl)C2(Cl)Cl`: the “activation” value was 0.202% (inactive).
For the molecule `COc1ccc(OC)c(C=O)c1`, the “activation” value was -0.423% (inactive).
`CCCSP(=O)(OCC)SCCC`: the “activation” value is -0.835% (inactive).
In the case of `CCCCCCCCCC[N+](C)(C)CCCCCCCCCC`, the “activation” value is 14.6% (inactive).
For the molecule `CC(C)N1C(=O)N(c2ccccc2)CSC1=NC(C)(C)C`, the “activation” value was 0.403% (inactive).
With `Fc1cccc(Cl)c1CCl`, the “activation” value was -0.337% (inactive).
